Data as given in PubChem BioAssay.
The source made the active and inactive calls.

What was measured:
[1] = target: NADPH oxidase 4 (Homo sapiens) (UniProt Q9NPH5); assay: NOX4-dependent H2O2 signal modulators, primary screen, NOX inhibitor project, cell-based, HEK293-NOX4, tetracycline-induced, Amplex Red fluorescence (AID 1160); conditions: 45 min, higher = more signal, called active from +8 up or from −8 down
[2] = target: NADPH oxidase 5 (Homo sapiens) (UniProt Q96PH1); assay: NOX5-dependent H2O2 signal modulators, primary screen, NOX inhibitor project, cell-based, HEK293-NOX5, Amplex Red fluorescence (AID 1161); conditions: HEK293-NOX5, ionomycin, 45 min, higher = more signal
NADPH oxidase 5 (Homo sapiens), sequence (Q96PH1 whole entry, looked up): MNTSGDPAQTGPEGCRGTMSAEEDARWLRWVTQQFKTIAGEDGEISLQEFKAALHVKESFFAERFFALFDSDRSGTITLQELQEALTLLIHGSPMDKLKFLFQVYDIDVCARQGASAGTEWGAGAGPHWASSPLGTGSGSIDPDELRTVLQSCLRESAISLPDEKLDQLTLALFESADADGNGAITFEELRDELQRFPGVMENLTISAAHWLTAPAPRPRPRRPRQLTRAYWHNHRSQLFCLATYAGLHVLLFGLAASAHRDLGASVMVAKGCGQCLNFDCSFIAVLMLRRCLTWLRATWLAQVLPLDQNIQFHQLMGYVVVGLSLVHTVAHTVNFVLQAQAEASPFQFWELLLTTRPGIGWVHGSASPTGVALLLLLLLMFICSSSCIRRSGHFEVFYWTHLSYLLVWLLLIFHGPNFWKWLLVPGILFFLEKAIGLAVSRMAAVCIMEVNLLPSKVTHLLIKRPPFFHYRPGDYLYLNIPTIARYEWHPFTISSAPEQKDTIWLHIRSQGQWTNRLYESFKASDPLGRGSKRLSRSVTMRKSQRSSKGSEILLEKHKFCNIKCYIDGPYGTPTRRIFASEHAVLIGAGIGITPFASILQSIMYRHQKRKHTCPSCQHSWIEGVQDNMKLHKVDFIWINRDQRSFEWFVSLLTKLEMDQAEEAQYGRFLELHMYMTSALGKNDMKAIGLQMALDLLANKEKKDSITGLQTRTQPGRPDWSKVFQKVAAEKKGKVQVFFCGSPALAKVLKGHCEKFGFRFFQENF

[3] = A549 cell viability effects, profiling panel, calcein-AM fluorescence, 48 h, basal (AID 1162); conditions: higher = more signal; further: test concentration not given here
[4] = adipocyte viability effects, profiling panel, cell-based, 3T3-L1 adipocytes, calcein-AM fluorescence, 48 h, basal (AID 1163); conditions: 3T3-L1 adipocytes viability, higher = more signal; further: test concentration not given here
[5] = HepG2 cell viability effects, profiling panel, calcein-AM fluorescence, 48 h, basal (AID 1164); conditions: higher = more signal; further: test concentration not given here
[6] = MM1S cell viability effects, profiling panel, calcein-AM fluorescence, 48 h, basal (AID 1165); conditions: higher = more signal;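 further: viability of MM1S multiple myeloma cells under basal unstimulated conditions; test concentration not given here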
[7] = basal RPMI8226 viability, no added stimulus, profiling panel, cell-based, calcein-AM fluorescence, 48 h, PK04 Diversity Set (AID 1166); conditions: RPMI8226 myeloma viability, higher = more signal;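 further: cells grown under basal conditions without added stimulus; test concentration not given here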
[8] = basal HepG2 mitochondrial membrane potential changes, profiling panel, cell-based, JC-1 fluorescence, 24 h, 100 nL compound (AID 1167); conditions: higher = more signal; further: test concentration not given here
[9] = basal 3T3-L1 adipocyte mitochondrial potential changes, profiling panel, cell-based, JC-1 fluorescence, 3T3-L1 adipocytes, 24 h, 100 nL compound (AID 1168); conditions: JC-1 mitochondrial fluorescence, higher = more signal, called active from +8 up or from −8 down; further: test concentration not given here
[10] = basal RPMI8226 mitochondrial membrane potential changes, profiling panel, cell-based, JC-1 fluorescence, 24 h, 100 nL compound (AID 1169); conditions: RPMI8226 myeloma, JC-1 mitochondrial potential fluorescence, higher = more signal; further: test concentration not given here
[11] = basal MM1S mitochondrial membrane potential changes, profiling panel, cell-based, JC-1 fluorescence, 24 h, 100 nL compound (AID 1170); conditions: higher = more signal; further: test concentration not given here
[12] = A549 lung cancer cell viability effects, profiling panel, resazurin fluorescence, 24 h, PK04 Diversity Set (AID 1171); conditions: higher = more signal, called active from +8 up or from −8 down; further: test concentration not given here
[13] = HepG2 liver cancer cell viability effects, profiling panel, resazurin fluorescence, 24 h, PK04 Diversity Set (AID 1172); conditions: higher = more signal; further: test concentration not given here
[14] = basal S. cerevisiae growth modulation, no modifier, primary screen, OD600, strain BY4716, 24 h, basal condition (AID 1173); conditions: OD600, 24 h, higher = more signal, called active from +8 up or from −8 down
[15] = MM1S myeloma cell viability, profiling panel, resazurin fluorescence, basal, 24 h, PK04 Diversity Set (AID 1174); conditions: higher = more signal, called active from +8 up or from −8 down;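 further: MM1S multiple myeloma cell line; test concentration not given here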
[16] = target: Dihydroorotate dehydrogenase (quinone), mitochondrial (Plasmodium falciparum (isolate 3D7)) (UniProt Q08210); assay: PfDHODH enzyme inhibitors, primary screen, biochemical, C-terminal His tag, absorbance 600 nm (AID 1175); conditions: DCIP absorbance 600 nm, higher = more signal, called active from +8 up or from −8 down;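 further: recombinant parasite enzyme with a five histidine tag at its C terminus; test concentration not given here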
Dihydroorotate dehydrogenase (quinone), mitochondrial (Plasmodium falciparum (isolate 3D7)), sequence (Q08210 whole entry, looked up): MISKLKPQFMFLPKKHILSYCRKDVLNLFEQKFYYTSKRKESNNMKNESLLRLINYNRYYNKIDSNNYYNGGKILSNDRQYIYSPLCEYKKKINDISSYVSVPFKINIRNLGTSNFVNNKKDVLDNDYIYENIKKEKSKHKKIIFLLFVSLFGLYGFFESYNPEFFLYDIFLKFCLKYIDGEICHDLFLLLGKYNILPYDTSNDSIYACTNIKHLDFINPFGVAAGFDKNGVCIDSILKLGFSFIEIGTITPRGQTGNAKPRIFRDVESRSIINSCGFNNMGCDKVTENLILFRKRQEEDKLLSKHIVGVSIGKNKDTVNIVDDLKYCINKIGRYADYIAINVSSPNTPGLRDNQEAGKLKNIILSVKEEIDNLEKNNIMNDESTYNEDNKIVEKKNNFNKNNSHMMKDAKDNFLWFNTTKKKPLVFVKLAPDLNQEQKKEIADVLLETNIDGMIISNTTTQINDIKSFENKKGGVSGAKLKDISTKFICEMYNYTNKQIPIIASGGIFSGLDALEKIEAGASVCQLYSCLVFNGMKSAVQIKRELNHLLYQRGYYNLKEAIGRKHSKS

[17] = S. cerevisiae RM11-1a growth modifiers, primary screen, strain RM11-1a, OD600, basal, 24 h (AID 1177); conditions: OD600, 24 h, higher = more signal, called active from +8 up or from −8 down;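 further: cultures grown under basal conditions with no added stressor; test concentration not given here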
[18] = E. coli acrAB mutant growth effects, primary screen, E. coli filamentation inducers, strain DRC39, OD650, 24 h (AID 1178); conditions: higher = more signal, called active from +8 up or from −8 down;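 further: growth measured as culture turbidity by optical density at 650 nm; test concentration not given here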
[19] = E. coli acrAB mutant growth effects, primary screen, E. coli filamentation inducers, strain DRC39, OD650, 48 h (AID 1179);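 further: screen aims at cell division blockers that make cells filament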; conditions: E. coli DRC39 delta-acrAB growth, higher = more signal, called active from +8 up or from −8 down
[20] = RPMI8226 myeloma cell viability, profiling panel, resazurin fluorescence, basal, 24 h, PK04 Diversity Set (AID 1180); conditions: higher = more signal;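 further: RPMI8826 multiple myeloma cell line at 5000 cells per well; test concentration not given here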

NADPH oxidase 4 (Homo sapiens), sequence (Q9NPH5 whole entry, looked up): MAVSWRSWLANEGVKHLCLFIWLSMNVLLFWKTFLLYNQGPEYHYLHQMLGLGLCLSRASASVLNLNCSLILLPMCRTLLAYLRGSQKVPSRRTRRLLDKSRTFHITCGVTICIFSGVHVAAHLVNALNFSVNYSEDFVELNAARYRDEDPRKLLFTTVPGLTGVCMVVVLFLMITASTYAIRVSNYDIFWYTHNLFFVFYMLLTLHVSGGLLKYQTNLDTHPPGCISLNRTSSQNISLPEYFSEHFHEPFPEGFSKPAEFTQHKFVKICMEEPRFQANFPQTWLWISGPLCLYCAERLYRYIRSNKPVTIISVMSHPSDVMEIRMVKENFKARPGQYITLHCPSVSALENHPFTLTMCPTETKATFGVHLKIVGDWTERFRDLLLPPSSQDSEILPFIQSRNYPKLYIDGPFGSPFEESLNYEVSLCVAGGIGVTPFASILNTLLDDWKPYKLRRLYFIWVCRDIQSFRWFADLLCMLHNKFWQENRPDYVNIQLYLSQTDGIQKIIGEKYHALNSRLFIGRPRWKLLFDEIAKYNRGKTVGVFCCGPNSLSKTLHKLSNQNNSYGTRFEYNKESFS

Row | Structure (SMILES) | z-score [1] | z-score [2] | z-score [3] | z-score [4] | z-score [5] | z-score [6] | z-score [7] | z-score [8] | z-score [9] | z-score [10] | z-score [11] | z-score [12] | z-score [13] | z-score [14] | z-score [15] | composite z-score [16] | z-score [17] | z-score [18] | z-score [19] | z-score [20]
1 | Cc1ccc(S[C@]2(C(=O)NCC(C)C)CC(=O)N(C(C)C)[C@@H]2c2ccc(CO)cc2)cc1 | -0.881 (inactive) | 0.137 | -0.0169 | 2.25 | -1.49 | 0.623 | -0.954 | 0.34 | -0.446 (inactive) | 0.134 | 0.381 | 0.443 (inactive) | -0.784 | 0.225 (inactive) | 1.13 (inactive) | -0.052 (inactive) | -1.24 (inactive) | 1.49 (inactive) | 0.719 (inactive) | 0.687
2 | [N-]=[N+]=NCc1ccccc1C[C@@]1(C(=O)O)N=C(c2ccc(OCCCO)cc2)O[C@@H]1c1ccccc1 | 1.34 (inactive) | 1.48 | 0.349 | 0.298 | -0.187 | -0.139 | 0.0527 | -0.586 | 0.493 (inactive) | -0.497 | 0.394 | 0.946 (inactive) | 0.458 | -3.34 (inactive) | 0.954 (inactive) | 0.0567 (inactive) | -1.01 (inactive) | 2.63 (inactive) | 1.26 (inactive) | 0.903
3 | COCCCNC(=O)[C@@]1(Cc2ccccc2)N=C(c2ccc(OCCCO)cc2)O[C@H]1c1ccccc1N=[N+]=[N-] | 0.523 (inactive) | -1.57 | -0.622 | 1.95 | -0.121 | -1.67 | -4.02 | 1.12 | 2.93 (inactive) | -1.1 | -0.433 | -1.83 (inactive) | 0.357 | 0.346 (inactive) | -1.13 (inactive) | 1.37 (inactive) | 2.42 (inactive) | 1.22 (inactive) | 0.18 (inactive) | -2.12
4 | C=CC[C@]1(C(=O)N2CCCCC2)COC(c2ccc(OCCCO)cc2)=N1 | -0.256 (inactive) | -3.57 | -1.48 | 1.98 | -2.29 | -3.6 | -2.3 | -0.223 | 0.322 (inactive) | -0.749 | -0.435 | -0.585 (inactive) | 1.55 | -6.59 (inactive) | -0.863 (inactive) | -0.0606 (inactive) | 0.474 (inactive) | 2.98 (inactive) | 0.693 (inactive) | 0.909
5 | O=C(O)[C@H]1C[C@H]2C(=O)N[C@@H](Cc3ccccc3)C(=O)N2[C@H]1c1ccc(O)cc1 | 1.42 (inactive) | 2.01 | -0.315 | 0.691 | -0.142 | 0.41 | 0.0405 | 1.29 | -0.176 (inactive) | -0.865 | -0.269 | 0.715 (inactive) | 0.833 | -0.145 (inactive) | 0.635 (inactive) | -0.426 (inactive) | -0.44 (inactive) | 0.431 (inactive) | 0.361 (inactive) | 1.04
6 | O=C1O[C@H](c2ccccc2)[C@H](c2ccccc2)N2[C@H]1[C@@H](C(=O)Nc1nc3ccccc3s1)[C@]1(C(=O)Nc3ccc(C#CCCO)cc31)[C@H]2c1ccccc1OCCO | 0.228 (inactive) | 2.14 | -0.655 | 1.87 | 0.383 | -1 | -0.198 | -2.75 | 1.18 (inactive) | -0.8 | -1.16 | 0.411 (inactive) | 0.253 | 0.243 (inactive) | 0.228 (inactive) | -0.244 (inactive) | 1.07 (inactive) | 0.381 (inactive) | 0.391 (inactive) | -0.914
7 | C=CCC(OC(C)=O)[C@@H]1[C@@H](N(Cc2cccc3ccccc23)C(=O)Cc2ccc(OC)cc2)c2cc(OCCCO)ccc2N1C(=O)Cc1ccc(OC)cc1 (stereo not given in full) | -0.451 (inactive) | 2.4 | 1.25 | 1.47 | 0.691 | 1.76 | -1.55 | 2.38 | 0.847 (inactive) | -0.44 | 0.791 | 0.493 (inactive) | -0.197 | -1.63 (inactive) | 0.844 (inactive) | 0.363 (inactive) | -0.27 (inactive) | 1.51 (inactive) | 0.443 (inactive) | 0.666
8 | C=CCNC(=O)[C@H]1[C@@H]2C(=O)O[C@@H](c3ccccc3)[C@@H](c3ccccc3)N2[C@@H](c2ccccc2OCCO)[C@]12C(=O)N(C(=O)OCCOC)c1ccc(C#CCCO)cc12 | 1.42 (inactive) | 1.01 | 0.822 | 0.674 | -0.123 | -2.04 | -1.42 | 0.534 | 0.825 (inactive) | -0.847 | -0.665 | 0.659 (inactive) | -0.156 | 0.799 (inactive) | 0.287 (inactive) | -0.409 (inactive) | 1.57 (inactive) | 0.488 (inactive) | 0.985 (inactive) | -0.0311
9 | C=C(/C(=C/C[C@H](OC(=O)c1ccncc1)c1cccc(OCCO)c1)c1cc(C(=O)OC)ccc1OC)C(C)C | 0.0371 (inactive) | -1.71 | 0.396 | 1.7 | -0.712 | -0.026 | 0.566 | 2.15 | 0.746 (inactive) | 0.0166 | 0.343 | 2.01 (inactive) | 0.731 | -0.177 (inactive) | 1.8 (inactive) | -0.494 (inactive) | -1.06 (inactive) | 1.17 (inactive) | 0.196 (inactive) | 0.987
10 | CCOC(=O)C[C@H]1[C@H](OC(=O)Cc2ccc3c(c2)OCO3)[C@@H](NC(=O)c2ccc3ccccc3c2)c2cc(OCCCO)ccc2N1C(=O)c1ccc2ccccc2n1 | -0.0398 (inactive) | -3.84 | 3.85 | 0.898 | 1.94 | -0.144 | 0.934 | 2.77 | 3.13 (inactive) | 0.319 | 1.64 | 1.09 (inactive) | 1.36 | -1.73 (inactive) | -0.0816 (inactive) | 0.623 (inactive) | -4.07 (inactive) | 1.23 (inactive) | 0.0331 (inactive) | -0.375
11 | CO[C@H]1O[C@H](CO)[C@@H](OC(=O)Nc2ccccc2)[C@H](OC(=O)Nc2ccc3c(c2)OCO3)[C@H]1OC(=O)Nc1ccc2c(c1)OCO2 | -3.08 (inactive) | -2.05 | 0.275 | 1.27 | -1.27 | -1.03 | -1.98 | -0.136 | 3.03 (inactive) | -0.629 | 0.398 | -1.33 (inactive) | -0.697 | -0.613 (inactive) | -0.652 (inactive) | -0.48 (inactive) | 1.69 (inactive) | 2.13 (inactive) | 0.828 (inactive) | -0.638
12 | [N-]=[N+]=NCc1ccccc1C[C@]1(C(=O)NCc2ccccc2)N=C(c2ccc(OCCCO)cc2)O[C@H]1c1ccccc1 | 1.24 (inactive) | 0.0397 | -2.79 | 0.457 | -2.82 | -2.07 | -2.78 | 0.671 | 0.371 (inactive) | -0.819 | -1.6 | 0.225 (inactive) | 0.643 | 2.86 (inactive) | -0.295 (inactive) | 2.37 (inactive) | 4.01 (inactive) | 3.49 (inactive) | 1.24 (inactive) | -0.29
13 | CCCCC(=C=CC[C@@H](O)c1ccc(OCCO)cc1)C[C@@H](O)c1cc(Cl)cc(Cl)c1O | 0.55 (inactive) | -1.14 | 2.24 | 1.37 | 0.652 | -3.38 | -3.4 | -0.376 | 1.43 (inactive) | -0.0474 | 0.781 | 2.58 (inactive) | 2.12 | -5.94 (inactive) | 0.199 (inactive) | -2.43 (inactive) | -3.1 (inactive) | 3.34 (inactive) | 2.27 (inactive) | 0.285
14 | CN1C=C(C(=O)OCCS(C)(=O)=O)C(C(=O)OCCS(C)(=O)=O)=CC(CCCO)=CC1c1cccs1 (stereo not given) | 0.858 (inactive) | 0.0246 | 2.6 | 0.778 | 0.615 | 0.175 | -0.249 | 1.9 | 1.93 (inactive) | 0.0813 | 0.885 | 0.776 (inactive) | 0.666 | -3.06 (inactive) | 1.07 (inactive) | -4.08 (inactive) | -1.01 (inactive) | 1.26 (inactive) | 0.676 (inactive) | 0.602
15 | CO[C@H]1O[C@H](CO)[C@@H](OC(=O)Nc2ccccc2)[C@H](OC(=O)Nc2ccccc2-c2ccccc2)[C@H]1OC(=O)Nc1ccccc1-c1ccccc1 | -0.665 (inactive) | -1.43 | -4.11 | 1.59 | -4.94 | -3.51 | -4.34 | -1.05 | 3.65 (inactive) | -1.17 | -1.64 | -6.11 (inactive) | -4.93 | -2.12 (inactive) | -6.52 (inactive) | -0.551 (inactive) | 0.145 (inactive) | 0.218 (inactive) | -0.414 (inactive) | -5.34
16 | CC(C)CNC(=O)[C@@H]1c2ccccc2C(=O)N(Cc2ccc(OC(F)(F)F)cc2)[C@H]1c1ccc(CO)cc1 | 0.925 (inactive) | 1.57 | 2.26 | 0.18 | 0.442 | -0.201 | 0.351 | 2.64 | 1.08 (inactive) | 0.417 | -0.881 | 1.31 (inactive) | 0.867 | -1.78 (inactive) | 1.33 (inactive) | -0.876 (inactive) | -2.73 (inactive) | 1.38 (inactive) | 1.5 (inactive) | 1.13
